An excerpt weighted towards active compounds, which were near 5.2% of everything screened.
Vif imaging = inhibitors of HIV Vif; HEK293T cells, Vif self-association by quenched fluorescence, imaging, 24 h; inhibition, % at 7.49 µM; actives 0.35% (n = 340,000); AID 602346; in the data active = inhibition above about 50%, passing the limit was not always enough
SKN-1 inh = inhibitors of C. elegans SKN-1; C. elegans VP596 Pgst-4::GFP/RFP ratio, acrylamide-induced, 24 h; inhibition, % at 21.8 µM; actives 0.49% (n = 360,000); AID 624304;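 active = interference check ratio from 0.5 to 1.5 plus GFP to RFP signal ratio inhibition reaching or exceeding a fixed threshold, cut at about 30% in these data, passing the limit was not always enough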
GRIN3A LBD mod = modulates the human NR3A ligand-binding domain | NR3A LBD differential scanning fluorimetry, Tm shift; 0% = protein alone, 100% = glycine-bound protein | Tm shift relative to glycine control, % at 25 µM | actives 2.5% (n = 340,000);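 active = melting temperature shift of at least 10% of the positive control shift, at one fixed dose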
esBAF inh = blocks esBAF chromatin remodeling in mouse ES cells; Bmi1-luciferase knock-in reporter, 24 h; 100% = twice the neutral-well signal; reporter increase, % at 12.5 µM; actives 2% (n = 350,000); in the data active = activation above about 40%;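 note: a rise in the Bmi1 reporter signal indicates esBAF inhibition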
SMARCA2 activ = activators of SMARCA2 function; MG213 cells, MMTV-luciferase reporter, dexamethasone, overnight; actives 1% (n = 370,000); activation, % at 9.1 µM; AID 652017; in the data active = activation above about 7.8%
NadD inh = NadD (S. aureus) enzyme inhibition | actives 0.78% (n = 360,000) | purified NadD enzyme, colorimetric absorbance read-out | inhibition, % at 20 µM; in the data active = inhibition above about 26%
SMARCA2 act conf = SMARCA2 activation, confirmation screen; shares compounds with SMARCA2 activ; MG213 cells, MMTV-luciferase with dexamethasone, luminescence, overnight; MG213 cells expressing E1A, Rb sequestered; DMSO wells 0%, reference activator 100%; activation, % at 9.1 µM; actives 30% (n = 3,500); AID 652260;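 active = activation above its plate's cutoff, the mean activation of tested wells plus 3 SD, cut at about 7.9% in these data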
VP16 Luc act = counter-screen for SMARCA2 activators: GAL4-VP16 luciferase reporter activation; activation, % at 9.1 µM; shares compounds with SMARCA2 activ; actives 41% (n = 3,500); HEK293 GAL4-VP16 pG5luc reporter, luciferase luminescence; scaled: DMSO wells 0%, SAHA wells 100%;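 active = activation above the solvent-only control well mean plus 3 SD, averaged across control plates, cut at about 5.2% in these data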
Of the large screens only hits and unclear results are named; the others gave an inactive call (follow-up assays come after a bar, where shown).

CCOC(=O)c1ccc2nc(NC(=O)C(C)C)sc2c1	SMARCA2 activ 10.5 (no result: Vif imaging) | SMARCA2 act conf inactive | VP16 Luc act inactive
CCC1CSC(=Nc2ccc(C)cc2)N1C(=O)CN1C(=O)NC2(CCCC2)C1=O (centres undefined)	SMARCA2 activ 9.7 (no result: esBAF inh) | SMARCA2 act conf 11 | VP16 Luc act 8.2
Cc1nn(-c2ccccc2)c(Cl)c1/C=N/NC(=O)c1cccc(S(=O)(=O)N2CCCC2)c1	none (no result: esBAF inh)
O=C(COC(=O)c1ccco1)Nc1ccccc1	none
S=C1Nc2ccccc2CS1	none (no result: GRIN3A LBD mod, esBAF inh)
C[C@H](CO)N1C[C@H](C)[C@@H](CN(C)S(=O)(=O)c2ccccc2)Oc2ccc(NC(=O)Cc3ccccc3)cc2CC1=O	none (no result: Vif imaging, SKN-1 inh, GRIN3A LBD mod, SMARCA2 activ, NadD inh)
COc1ccccc1C(=O)NCC(=O)N1CCN(S(=O)(=O)c2ccccc2C(F)(F)F)CC1	none
O=C(NCCc1ccccc1)c1ccc(Cl)c([N+](=O)[O-])c1	SMARCA2 activ 9.9 | SMARCA2 act conf inactive | VP16 Luc act 8.6
Cc1ccc(CN(C(=O)c2cc3ccccc3oc2=O)C2CCS(=O)(=O)C2)cc1 (centres undefined)	SMARCA2 activ 8.7 | SMARCA2 act conf inactive | VP16 Luc act inactive
Cc1ccc(/C=C2\SC(N)=NC2=O)s1	none (no result: esBAF inh)
CN1CCN(NC(=O)c2ccc(Cl)c([N+](=O)[O-])c2)CC1	none
CSc1ccccc1NC(=O)c1cc(-c2ccc3c(c2)OCO3)on1	esBAF inh 48, SMARCA2 activ 10 | SMARCA2 act conf inactive | VP16 Luc act inactive
CN(C)CC(=O)N[C@@H]1CC[C@H](CCNC(=O)C2CCC2)O[C@@H]1CO	none (no result: Vif imaging, SKN-1 inh, GRIN3A LBD mod, SMARCA2 activ, NadD inh)
Cc1cc(C)cc(OC(=O)CS(=O)c2ccc(C(F)(F)F)cc2[N+](=O)[O-])c1 (centres undefined)	SMARCA2 activ 13.6 | SMARCA2 act conf 12.8 | VP16 Luc act inactive
O=C(CN1CCOCC1)NCC[C@H]1CC[C@H](NC(=O)Nc2ccc(Cl)cc2)[C@@H](CO)O1	none (no result: Vif imaging, SKN-1 inh, GRIN3A LBD mod, SMARCA2 activ, NadD inh)
CC(=O)N1C[C@@H]2[C@H](c3ccccc31)[C@@H](CO)N2C(=O)CC1CC1	none (no result: Vif imaging, SKN-1 inh, GRIN3A LBD mod, SMARCA2 activ, NadD inh)
CCC[n+]1c2ccccc2cc2ccccc21	none
COc1ccc(CNS(=O)(=O)CC2NCc3cc(OC)ccc32)cc1 (centres undefined)	SMARCA2 activ 10.0 (no result: Vif imaging, SKN-1 inh, GRIN3A LBD mod, esBAF inh, NadD inh) | SMARCA2 act conf inactive | VP16 Luc act inactive
C[C@@H]1CN([C@@H](C)CO)C(=O)c2cc(NC(=O)Nc3ccc4c(c3)OCO4)ccc2O[C@@H]1CN(C)C(=O)Nc1cccc2ccccc12	none (no result: Vif imaging, SKN-1 inh, GRIN3A LBD mod, SMARCA2 activ, NadD inh)
CCS(=O)(=O)Nc1ccc2c(c1)C(=O)N(C)C[C@@H](OC)[C@H](C)CN(C(=O)c1ccc3c(c1)OCO3)[C@H](C)CO2	none (no result: Vif imaging, SKN-1 inh, GRIN3A LBD mod, SMARCA2 activ, NadD inh)
C[C@@H]1CN([C@@H](C)CO)C(=O)c2cc(NC(=O)C3CCCCC3)ccc2O[C@@H](C)CCCCO[C@H]1CN(C)CC1CCCCC1	none (no result: Vif imaging, SKN-1 inh, GRIN3A LBD mod, SMARCA2 activ, NadD inh)
O=C(OC1CCOC1=O)c1ccc2ncsc2c1 (centres undefined)	SMARCA2 activ 12 | SMARCA2 act conf inactive | VP16 Luc act inactive
CCCCNC(=O)C1CCN(Cc2ccc(OCc3ccccc3)c(OC)c2)CC1	SMARCA2 activ 9.4 | SMARCA2 act conf inactive | VP16 Luc act 6.2
CN1C(=O)c2cc(NC(=O)Nc3ccc(Cl)cc3)ccc2OC[C@H]2O[C@H](CC(=O)NCCN3CCCCC3)CC[C@H]21	none (no result: Vif imaging, SKN-1 inh, GRIN3A LBD mod, SMARCA2 activ, NadD inh)
C[C@@H]1CCCCO[C@H](CN(C)Cc2ccc3c(c2)OCO3)[C@@H](C)CN([C@H](C)CO)C(=O)c2cc(NC(=O)CCCN(C)C)ccc2O1	none (no result: Vif imaging, SKN-1 inh, GRIN3A LBD mod, SMARCA2 activ, NadD inh)
N/C(=N\N=C\c1ccc([N+](=O)[O-])cc1)c1nonc1N	SMARCA2 activ 14 (no result: esBAF inh) | SMARCA2 act conf inactive | VP16 Luc act 9.1
COc1ccc(NC(=O)N(C)C[C@@H]2OCCCC[C@H](C)Oc3ccc(NC(=O)CCCN(C)C)cc3C(=O)N([C@H](C)CO)C[C@@H]2C)cc1	none (no result: Vif imaging, SKN-1 inh, GRIN3A LBD mod, SMARCA2 activ, NadD inh)
C[C@@H]1CCCCO[C@@H](CN(C)Cc2ccc(Cl)c(Cl)c2)[C@H](C)CN([C@H](C)CO)C(=O)c2cc(NC(=O)NC3CCCCC3)ccc2O1	none (no result: Vif imaging, SKN-1 inh, GRIN3A LBD mod, SMARCA2 activ, NadD inh)
C[C@@H]1CN([C@@H](C)CO)C(=O)Cc2cc(NC(=O)Nc3ccc4c(c3)OCO4)ccc2O[C@@H]1CN(C)S(C)(=O)=O	none (no result: Vif imaging, SKN-1 inh, GRIN3A LBD mod, SMARCA2 activ, NadD inh)
COc1ccccc1CNC(=O)C[C@H]1C[C@@H]2c3cc(NC(=O)C4CCOCC4)ccc3O[C@@H]2[C@@H](CO)O1	none (no result: Vif imaging, SKN-1 inh, GRIN3A LBD mod, SMARCA2 activ, NadD inh)
O=C(N=Nc1c(O)[nH]c2ccccc12)c1ccccc1NS(=O)(=O)c1cccs1	none (no result: esBAF inh)
COc1ccc(CCN2CC(C(=O)NCCc3ccccc3)CC2=O)cc1OC (centres undefined)	SMARCA2 activ 8.7 | SMARCA2 act conf inactive | VP16 Luc act inactive
Cc1ccc(S(=O)(=O)Nc2ccc3c(c2)C(=O)N([C@@H](C)CO)C[C@@H](C)[C@@H](CN(C)S(C)(=O)=O)O3)cc1	none (no result: Vif imaging, SKN-1 inh, GRIN3A LBD mod, SMARCA2 activ, NadD inh)
COc1ccc(C2=Nn3c(nnc3C3CCCCC3)SC2)cc1OC	SMARCA2 activ 13.7 | SMARCA2 act conf 13.6 | VP16 Luc act 7.3
CN1OC[C@@H]2CN(C(=S)NCCc3ccccc3)[C@H](c3ccc(-n4ccnc4)cc3)C[C@@H]21	SMARCA2 activ 8.4 (no result: GRIN3A LBD mod) | SMARCA2 act conf inactive | VP16 Luc act inactive
Cc1cc(C(=O)CSc2ncccn2)c(C)n1Cc1ccco1	SMARCA2 activ 9.9 | SMARCA2 act conf 9.9 | VP16 Luc act 8.5
CC1CCCC(C)N1CCCNC(=O)CN1C(=O)c2cccnc2Oc2ccc(Cl)cc21 (centres undefined)	SMARCA2 activ 8.9 | SMARCA2 act conf inactive | VP16 Luc act inactive
Clc1cccc(CSc2ccc(-c3cccnc3)nn2)c1	none
O=C(CCl)Oc1ccc2occ(C(=O)c3cccs3)c2c1	esBAF inh 93.4, SMARCA2 activ 8.6 (no result: Vif imaging) | SMARCA2 act conf inactive | VP16 Luc act 6.5
COC(=O)c1ccc(CC(=O)c2nc3ccccc3s2)cc1	SMARCA2 activ 10.5 (no result: esBAF inh) | SMARCA2 act conf 8.8 | VP16 Luc act 6.9
COc1ccc(S(=O)(=O)Nc2ccc3c(c2)C(=O)N([C@@H](C)CO)C[C@H](C)[C@@H](CN(C)C(=O)C2CCCCC2)OCCCC[C@H](C)O3)cc1	none (no result: Vif imaging, SKN-1 inh, GRIN3A LBD mod, SMARCA2 activ, NadD inh)
CCNC(=O)NC(=O)C(C)Sc1nc2cc(C(=O)OC)ccc2c(=O)n1-c1ccccc1 (centres undefined)	SMARCA2 activ 9.4 | SMARCA2 act conf inactive | VP16 Luc act inactive
